Laboratory results published in PubChem BioAssay (EPA / NIEHS).
Results filed as inconclusive are left out. Calls of active or inactive are those of the source. Rule for the calls, unless noted: active = hit-call score of the fitted dose curve at least 0.9, where 1 is the maximum; inactive = score below 0.9.

Assays:
[1] = target: Bile acid receptor (Homo sapiens) (UniProt Q96RI1); assay: OT_FXR_FXRSRC1_0480: Odyssey Thera (OT) 8-hour HEK293T Protein-Complementation Assay for Farnesoid X receptor/SRC-1 Co-activator (AID 2283383; active = hit-call score of the fitted dose curve at least 0.9, where 1 is the maximum)
In short: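 HEK293T cells expressing FXR and SRC-1 fused to reporter fragments were dosed with compound for 8 h; fluorescence from the reconstituted reporter marked co-activator recruitment. Gain of signal was fitted against the DMSO baseline.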

[2] = target: Bile acid receptor (Homo sapiens) (UniProt Q96RI1); assay: OT_FXR_FXRSRC1_1440: Odyssey Thera (OT) 24-hour HEK293T Protein-Complementation Assay for Farnesoid X receptor/SRC-1 Co-activator (AID 2283384; active = hit-call score of the fitted dose curve at least 0.9, where 1 is the maximum)
In short: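 HEK293T cells were dosed with compound and read 24 h later by fluorescence intensity from protein-fragment complementation reporting FXR/SRC-1 co-activator interaction. Gain of signal was fitted relative to DMSO negative control as baseline.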

[3] = target: Peroxisome proliferator-activated receptor gamma (Homo sapiens) (UniProt P37231); assay: OT_PPARg_PPARgSRC1_0480: Odyssey Thera (OT) 8-hour Protein-Complementation Assay for Peroxisome Proliferator-activated Receptor Gamma / SRC-1 Co-activator (AID 2283387; active = hit-call score of the fitted dose curve at least 0.9, where 1 is the maximum)
In short: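 Split-YFP (IFP1/IFP2) PPARg/SRC-1 reporter, HEK293T, 37 °C, 5% CO2; 8 h compound; formaldehyde fix + Draq5; high-content imaging, N/C ratio, ≥350 cells/image, positive direction vs DMSO.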

[4] = target: Peroxisome proliferator-activated receptor gamma (Homo sapiens) (UniProt P37231); assay: OT_PPARg_PPARgSRC1_1440: Odyssey Thera (OT) 24-hour Protein-Complementation Assay for Peroxisome Proliferator-activated Receptor Gamma/ SRC-1 Co-activator (AID 2283388; active = hit-call score of the fitted dose curve at least 0.9, where 1 is the maximum)
In short: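 HEK293T cells transiently transfected with PPARg and SRC-1 fused via (Gly4Ser)2 linker to split Venus YFP fragments (IFP1/IFP2) were dosed 24 h; fixed, Draq5-stained, imaged at 488/635 nm; nuclear/cytoplasmic fluorescence ratio scored versus DMSO baseline, gain-of-signal.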

[5] = target: Estrogen receptor (Homo sapiens) (UniProt P03372); assay: OT_ERa_GFPERaERE_0480: Odyssey Thera (OT) 8-hour HeLa Transcription Induction Assay for Estrogen Receptor (AID 2283381)
In short: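 HeLa cells dosed with compound and imaged by fluorescence microscopy at 8 h; GFP induction from an ERE reporter quantified by high-content image analysis and fitted as gain of signal against DMSO baseline.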

[6] = target: Estrogen receptor (Homo sapiens) (UniProt P03372); assay: OT_ERa_GFPERaERE_0120: Odyssey Thera (OT) 2-hour HeLa Transcription Induction Assay for Estrogen Receptor (AID 2283382; active = hit-call score of the fitted dose curve at least 0.9, where 1 is the maximum)
In short: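 HeLa cells were dosed with test chemical and read 2 hours later for GFP-ERα/ERE-linked fluorescent protein induction by fluorescence microscopy. Gain-of-signal was fitted relative to DMSO baseline, quantified by high content image analysis.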

[7] = CEETOX_H295R_11DCORT: CeeTox H295R High-throughput Steroidogenesis Assay for 11-Deoxycortisol (11DCORT) (AID 2283432); conditions: actives raise or lower the signal;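 for AC50: 11-deoxycortisol secreted into the medium measured by LC-MS/MS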
In short: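 Steroidogenesis in human H295R cells: 48 h chemical exposure after forskolin priming, 11-deoxycortisol measured by LC-MS/MS.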

[8] = CEETOX_H295R_OHPREG: CeeTox H295R High-throughput Steroidogenesis Assay for OH-Pregnenolone (OHPREG) (AID 2283434); conditions: actives raise or lower the signal
In short: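 Human adrenal H295R cells were prestimulated 48 h with 10 uM forskolin, then exposed 48 h to chemical in 0.1% DMSO. Medium 17alpha-hydroxypregnenolone was quantified by HPLC-MS/MS after MTBE extraction; bidirectional fitting versus DMSO baseline.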

[9] = CEETOX_H295R_OHPROG: CeeTox H295R High-throughput Steroidogenesis Assay for OH-Progesterone (OHPROG) (AID 2283435); conditions: actives raise or lower the signal
In short: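 H295R human adrenal cells were prestimulated 48 h with 10 uM forskolin, then exposed 48 h to test chemical (0.1% DMSO final). 17alpha-hydroxyprogesterone in medium was measured by HPLC-MS/MS after MTBE extraction; bidirectional fitting vs DMSO.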

[10] = CEETOX_H295R_ANDR: CeeTox H295R High-throughput Steroidogenesis Assay for Androstenedione (ANDR) (AID 2283436); conditions: actives raise or lower the signal
In short: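 H295R human adrenal cells (passages ≤10) were exposed to test chemicals for 48 h; androstenedione in medium was MTBE-extracted and quantified by HPLC-MS/MS against a 7-point standard curve. Bidirectional fitting used DMSO as baseline.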

[11] = CEETOX_H295R_CORTIC: CeeTox H295R High-throughput Steroidogenesis Assay for Corticosterone (CORTIC) (AID 2283437); conditions: actives raise or lower the signal;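 note: corticosterone secreted into medium quantified by mass spectrometry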
In short: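 H295R cells were prestimulated 48 h with 10 uM forskolin, then exposed 48 h to test chemical in 0.1% DMSO. Medium corticosterone was MTBE-extracted and quantified by HPLC-MS/MS; bidirectional fit versus DMSO baseline.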

[12] = CEETOX_H295R_CORTISOL: CeeTox H295R High-throughput Steroidogenesis Assay for Cortisol (AID 2283438); conditions: actives raise or lower the signal;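 note: cortisol secreted into medium quantified by LC-MS/MS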
In short: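 H295R human adrenal cells were prestimulated 48 h with 10 uM forskolin, then exposed 48 h to test chemical (0.1% DMSO final). Medium cortisol was quantified by HPLC-MS/MS after MTBE extraction; bidirectional fitting relative to DMSO baseline.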

[13] = CEETOX_H295R_DOC: CeeTox H295R High-throughput Steroidogenesis Assay for DOC (AID 2283439); conditions: actives raise or lower the signal
In short: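 H295R adrenal cells prestimulated 48 h with 10 uM forskolin, then exposed 48 h to test chemical (0.1% DMSO final). Medium 11-deoxycorticosterone extracted with MTBE, quantified by HPLC-MS/MS; bidirectional fit versus DMSO baseline; MTT viability in same wells.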

[14] = CEETOX_H295R_PROG: CeeTox H295R High-throughput Steroidogenesis Assay for Progesterone (PROG) (AID 2283442); conditions: actives raise or lower the signal;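 for AC50: human H295R adrenal cells primed with 10 µM forskolin before dosing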
In short: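 H295R human adrenal cells were prestimulated with 10 uM forskolin for 48 h, then exposed to test chemical (0.1% DMSO final) for 48 h. Medium progesterone was MTBE-extracted and quantified by HPLC-MS/MS, with bidirectional fitting against DMSO.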

[15] = target: Retinoic acid receptor RXR-alpha (Homo sapiens) (UniProt P19793); assay: OT_NURR1_NURR1RXRa_0480: Odyssey Thera (OT) 8-hour HEK293T Protein Complementation Assay for Nurr1/retinoid X receptor (RXR) (AID 2283385; active = hit-call score of the fitted dose curve at least 0.9, where 1 is the maximum)
In short: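 HEK293T cells expressing Nurr1 and RXRα fused to reporter fragments were dosed with compound for 8 hours. Complex formation was read as fluorescence intensity and analysed as gain of signal against DMSO as baseline.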

[16] = CEETOX_H295R_ESTRADIOL: CeeTox H295R High-throughput Steroidogenesis Assay for Estradiol (AID 2283440); conditions: actives raise or lower the signal;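 note: estradiol secreted into medium quantified by LC-MS/MS after dansyl derivatisation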
In short: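 H295R adrenocortical cells were prestimulated with 10 uM forskolin for 48 h, then exposed to test chemical in 0.1% DMSO for 48 h. Medium estradiol was extracted with MTBE, dansyl-derivatized and quantified by HPLC-MS/MS; bidirectional fit versus DMSO.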

[17] = CEETOX_H295R_ESTRONE: CeeTox H295R High-throughput Steroidogenesis Assay for Estrone (AID 2283441); conditions: actives raise or lower the signal;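 note: estrone secreted into medium measured by LC-MS/MS after dansyl derivatization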
In short: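 H295R cells; 48 h forskolin (10 uM) prestimulation; 48 h compound exposure, 0.1% DMSO final. Medium estrone: MTBE extraction, dansyl derivatization, HPLC-MS/MS. Bidirectional fit vs DMSO.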

[18] = target: Retinoic acid receptor RXR-alpha (Homo sapiens) (UniProt P19793); assay: OT_NURR1_NURR1RXRa_1440: Odyssey Thera (OT) 24-hour HEK293T Protein Complementation Assay for Nurr1/retinoid X receptor (RXR) (AID 2283386; active = hit-call score of the fitted dose curve at least 0.9, where 1 is the maximum)
In short: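 HEK293T cells were dosed with compound and read 24 h later by fluorescence intensity in a protein-fragment complementation format, where Nurr1–RXRα interaction reconstitutes a split reporter. Activity was fitted as gain of signal relative to DMSO baseline.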

Measured: AC50

Sequence of Estrogen receptor (Homo sapiens) (P03372 whole entry, looked up): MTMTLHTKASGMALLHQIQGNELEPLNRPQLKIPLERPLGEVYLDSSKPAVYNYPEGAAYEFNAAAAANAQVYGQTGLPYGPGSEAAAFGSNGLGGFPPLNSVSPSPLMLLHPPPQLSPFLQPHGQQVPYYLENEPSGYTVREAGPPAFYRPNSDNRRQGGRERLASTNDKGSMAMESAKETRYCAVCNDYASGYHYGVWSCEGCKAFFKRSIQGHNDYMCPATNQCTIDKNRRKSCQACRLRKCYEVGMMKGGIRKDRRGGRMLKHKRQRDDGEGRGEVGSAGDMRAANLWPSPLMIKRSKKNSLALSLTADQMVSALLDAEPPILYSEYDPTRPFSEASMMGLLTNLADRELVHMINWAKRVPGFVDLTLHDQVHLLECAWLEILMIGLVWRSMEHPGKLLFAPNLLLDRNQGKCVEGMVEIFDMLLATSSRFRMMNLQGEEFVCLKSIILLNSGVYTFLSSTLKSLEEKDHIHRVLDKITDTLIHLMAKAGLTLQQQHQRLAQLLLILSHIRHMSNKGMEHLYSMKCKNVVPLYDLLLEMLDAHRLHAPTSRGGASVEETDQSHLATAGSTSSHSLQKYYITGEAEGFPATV
Sequence of Peroxisome proliferator-activated receptor gamma (Homo sapiens) (P37231 whole entry, looked up, the tested form may be a part): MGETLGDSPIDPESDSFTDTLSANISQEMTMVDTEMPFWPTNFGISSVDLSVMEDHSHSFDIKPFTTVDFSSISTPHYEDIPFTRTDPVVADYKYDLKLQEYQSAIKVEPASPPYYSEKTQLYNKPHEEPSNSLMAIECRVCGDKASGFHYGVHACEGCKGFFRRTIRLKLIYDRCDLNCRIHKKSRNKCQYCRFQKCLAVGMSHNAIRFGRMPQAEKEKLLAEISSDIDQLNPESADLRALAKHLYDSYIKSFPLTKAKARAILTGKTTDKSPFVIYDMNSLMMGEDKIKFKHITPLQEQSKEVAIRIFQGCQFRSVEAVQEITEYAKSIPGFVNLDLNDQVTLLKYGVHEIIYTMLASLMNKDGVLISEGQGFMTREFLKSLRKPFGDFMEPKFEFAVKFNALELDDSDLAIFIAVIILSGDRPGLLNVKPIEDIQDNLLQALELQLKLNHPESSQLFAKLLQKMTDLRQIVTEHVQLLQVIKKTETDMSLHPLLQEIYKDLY
Sequence of Retinoic acid receptor RXR-alpha (Homo sapiens) (P19793 whole entry, looked up, the tested form may be a part): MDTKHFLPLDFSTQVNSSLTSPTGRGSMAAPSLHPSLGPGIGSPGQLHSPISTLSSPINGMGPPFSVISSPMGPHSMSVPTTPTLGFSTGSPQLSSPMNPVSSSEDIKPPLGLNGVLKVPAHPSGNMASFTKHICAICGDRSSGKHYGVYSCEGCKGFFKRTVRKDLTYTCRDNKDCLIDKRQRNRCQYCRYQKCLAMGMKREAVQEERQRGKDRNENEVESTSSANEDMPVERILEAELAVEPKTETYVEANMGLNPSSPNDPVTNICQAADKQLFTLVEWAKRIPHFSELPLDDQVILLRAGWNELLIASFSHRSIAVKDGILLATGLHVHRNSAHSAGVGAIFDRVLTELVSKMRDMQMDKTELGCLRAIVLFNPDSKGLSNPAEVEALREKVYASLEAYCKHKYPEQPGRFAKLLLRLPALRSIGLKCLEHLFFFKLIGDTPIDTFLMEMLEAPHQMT
Sequence of Bile acid receptor (Homo sapiens) (Q96RI1 whole entry, looked up, the tested form may be a part): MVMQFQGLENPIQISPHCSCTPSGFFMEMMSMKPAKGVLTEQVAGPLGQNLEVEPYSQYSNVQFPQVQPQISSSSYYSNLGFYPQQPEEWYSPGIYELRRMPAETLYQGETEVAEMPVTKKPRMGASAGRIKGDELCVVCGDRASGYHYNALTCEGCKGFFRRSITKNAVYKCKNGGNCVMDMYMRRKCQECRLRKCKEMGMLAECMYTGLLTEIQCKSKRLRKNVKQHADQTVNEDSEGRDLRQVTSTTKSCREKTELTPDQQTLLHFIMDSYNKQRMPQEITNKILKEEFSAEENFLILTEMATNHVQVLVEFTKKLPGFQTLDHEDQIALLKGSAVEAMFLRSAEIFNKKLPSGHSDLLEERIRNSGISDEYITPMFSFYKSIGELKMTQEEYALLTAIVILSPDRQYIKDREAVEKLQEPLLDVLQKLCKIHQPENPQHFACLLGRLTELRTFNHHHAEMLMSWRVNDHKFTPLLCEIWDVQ

COc1cc(C(C)(C)C)c(O)c(C(C)(C)C)c1
inactive: [2] | [3] | [4]
active: [1] 67 µM

CN(C)CCCN
inactive: [5] | [6] | [2] | [3] | [4]

CCN(CC)CCOC(=O)c1ccc(N)cc1
inactive: [3] | [4]

O=C(O)C[C@H](O)C[C@H](O)/C=C/c1c(C2CC2)nc2ccccc2c1-c1ccc(F)cc1
inactive: [12]
active: [7] 0.0625 µM | [8] 0.00206 µM | [9] 0.0582 µM | [10] 0.0768 µM | [11] 0.0418 µM | [13] 0.0331 µM | [14] 0.0233 µM

NC(=O)NC1NC(=O)NC1=O (configuration not stated)
inactive: [15] | [3] | [4]

Nc1ccc(F)c([N+](=O)[O-])c1
inactive: [7] | [8] | [11] | [12] | [13] | [16] | [17]
active: [9] 37.7 µM | [14] 50 µM

C#C[C@]1(O)CC[C@H]2[C@@H]3CCC4=Cc5oncc5C[C@]4(C)[C@H]3CC[C@@]21C
active: [7] 5.4 µM | [8] 0.36 µM | [9] 0.871 µM | [11] 14.5 µM | [12] 3.34 µM | [16] 5.57 µM | [17] 3.42 µM | [14] 0.225 µM
inactive: [13]

NCCCCCCN
inactive: [15] | [3] | [4]

CSc1nc(NC2CC2)nc(NC(C)(C)C)n1
inactive: [15] | [3] | [4] | [8] | [9] | [14]

CC(C)=CCCC(C)CC=O (configuration not stated)
inactive: [1] | [2] | [15] | [3] | [4]

CC1CC(OC(=O)c2ccccc2O)CC(C)(C)C1 (configuration not stated)
active: [15] 92.8 µM
inactive: [3] | [4]

COc1cc2ncnc(Nc3cccc(Cl)c3)c2cc1OC
inactive: [7] | [8] | [9] | [10] | [11] | [12] | [16] | [17] | [14]
active: [13] 0.496 µM

CC1(C)[C@H](C(=O)OCc2cccc(Oc3ccccc3)c2)[C@@H]1C=C(Cl)Cl
inactive: [7] | [8] | [9] | [10] | [11] | [12] | [13] | [14]

CCCCCCCCCCCCN
active: [15] 11 µM | [18] 10.6 µM
inactive: [3] | [4]

O=C(O)c1ccc(C(=O)O)cc1
inactive: [3] | [4]

CCCOCC(C)O (configuration not stated)
inactive: [3] | [4]

CCCCCCCCCCC(CO)CCCCCCCC (configuration not stated)
inactive: [3] | [4]

Nc1cc([N+](=O)[O-])ccc1Cl
active: [9] 39.3 µM
inactive: [7] | [8] | [10] | [11] | [12] | [13] | [14]

CC(=O)OCCC(C)CC(C)(C)C (configuration not stated)
inactive: [5] | [6] | [2] | [3] | [4]

CCCCCCCCCCCCCCCC(=O)OC[C@H](O)[C@H]1OC(=O)C(O)=C1O
inactive: [5] | [6] | [15] | [3] | [4]

Cc1ccc(O)c(C(C)(C)C)c1
active: [15] 50 µM
inactive: [18] | [3] | [4]
